Screening data deposited in PubChem BioAssay by ICCB-Longwood Screening Facility, Harvard Medical School.
An excerpt weighted towards active compounds, which were near 1.5% of everything screened.
MenB inh = M. tuberculosis MenB inhibitors, primary screen, biochemical, absorbance; 1,4-dihydroxy-2-naphthoyl-CoA synthase (Mycobacterium tuberculosis (strain ATCC 25618 / …; MenB enzyme assay, absorbance read-out; inhibition, % (test concentration not listed); actives 0.43% (n = 100,000); AID 540299, 2011; in the data active means inhibition above about 21%, passing the limit was not always enough
Target sequence (P9WNP5 whole entry, looked up): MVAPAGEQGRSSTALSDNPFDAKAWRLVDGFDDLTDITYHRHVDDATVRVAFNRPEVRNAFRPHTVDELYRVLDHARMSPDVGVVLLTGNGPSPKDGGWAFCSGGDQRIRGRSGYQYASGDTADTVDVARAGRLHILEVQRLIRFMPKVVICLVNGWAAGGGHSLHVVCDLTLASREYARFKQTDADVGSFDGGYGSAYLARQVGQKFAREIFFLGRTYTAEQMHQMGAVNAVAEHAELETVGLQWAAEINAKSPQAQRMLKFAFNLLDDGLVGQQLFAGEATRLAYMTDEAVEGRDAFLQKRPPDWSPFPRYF
MbtI inh = MbtI salicylate synthase inhibitors, primary screen, biochemical, fluorescence intensity; P9WFX0; purified MbtI enzyme, fluorescence intensity read-out; inhibition, % (concentration not given with the values); actives 0.89% (n = 100,000); AID 493033, 2011; in the data active means inhibition mostly above about 56%, no sharp cut-off; inactive means mostly below about 77%
PV pol inh = poliovirus RdRp elongation inhibitors, primary screen, biochemical, fluorescence polarization, total intensity. AID 588519, 2011. poliovirus polymerase elongation; hits give low values. actives 0.66% (n = 150,000). % elongation, % (compound at 16.7 µg/mL). Genome polyprotein (Poliovirus type 1 (strain Mahoney)), P03300; in the data active means % elongation below about 90%
AID504770 = growth inhibition of E. coli YBA685, primary screen, V. cholerae RctB inhibitors | E. coli YBA685 rctB-dependent plasmid, OD600 growth, 3 h; hits give low values | z-score (test concentration not listed) | actives 0.27% (n = 130,000) | AID 504770, 2011; in the data active means z-score below about -2, passing the limit was not always enough
* hit, by the source's call; i = inactive; x = no result shown; ! = not confirmed by another sample.

SMILES	MenB inh	MbtI inh	PV pol inh	AID504770
Cc1cccc(N2CCCn3c2nc2c3c(=O)n(C)c(=O)n2C)c1	1	-11	102	-2.5
CCN(CC)S(=O)(=O)c1ccc2c(c1)oc(=O)c1cc(S(=O)(=O)N(CC)CC)ccc12	-30	-4	108	1.5
CC(C)(C)OC(=O)N1CCN(C2CC(=O)N(c3ccccc3)C2=O)CC1 (stereo not given)	-3	5	103	0.6
O=C1/C(=C/c2ccccc2Br)Cc2ccccc21	-43	7	104	0.55
S=c1[nH]n(Cc2ccccc2)c(=NCc2ccccc2)s1	x	65*	95	-0.95
O=C(O)CCC(=O)c1cccs1	x	-4	82*	-0.3
COC(=O)c1ccc(C(=S)NCC(OC)OC)cc1	-61	87*	79*	0.1
COc1ccc(S(=O)(=O)N=S(C)(=O)c2ccc(C)cc2)cc1 (stereo not given)	x	x	x	-1.4
O=C(CSC1=NCCc2ccccc21)c1ccc(-c2ccccc2)cc1	-25	0	83*	-0.4
CC(C)C(=O)Nc1nnc(-c2ccccc2)s1	-7	x	87*	0.95
CCOC(=O)/C(C#N)=C\C1=C(N2CCCC2)CC(C)(C)OC1	i	62*	101	0
CCCOc1ccccc1C(=O)N1CCCCC1CCN1CCOCC1 (stereo not given)	x	x	109	x
O=C(Nc1nnc(-c2ccccc2)o1)C(c1ccccc1)c1ccccc1	9	8	101	1.3
Cc1oc(C(C)(C)C)cc1C(=O)NC1CCN(Cc2ccccc2)CC1	-2	3	102	-0.25
CC(C)NC(=O)c1ccc2c(=O)n3c(nc2c1)CCCCC3	x	x	x	0.45
Cc1sc2nc(CC#N)[nH]c(=O)c2c1C	x	3	107	-0.4
CN(C)C(=O)CSc1nc2cc(Cl)ccc2o1	-27	-5	x	-1.2
CCN(CC)Cc1nc2sc(C)c(C)c2c(=S)[nH]1	-73	80*	101	-0.6
Cc1ccc(-c2ccccc2)n1-c1ccc(O)cc1	5	14	103	-0.15
CCCCOc1ccc(C(=O)N(Cc2ccco2)Cc2ccco2)cc1	x	x	107	x
Nc1ccc(C(=O)O)c(O)c1	8	-50	99	-0.05
O=C1CSc2nnc(Cn3nnc4ccccc43)n2N1	3	87*	97	0.5
CC(=O)c1cccc(-n2c(=O)c3c4c(sc3n(Cc3cccc(C)c3)c2=O)CN(C(C)=O)CC4)c1	x	x	101	x
O=C(CSc1cccc[n+]1[O-])c1cccs1	x	98*	100	-0.65
CC(C)(O/N=C(/C(=O)N[C@@H]1C(=O)N2C(C(=O)[O-])=C(C[n+]3ccccc3)CS[C@H]12)c1csc(N)n1)C(=O)O	-5	2	98	x
SMILES	MenB inh	MbtI inh	PV pol inh	AID504770
Cc1ccc(C)c(C(=O)/C=C/C(=O)O)c1	67*	x	102	-0.2
Cc1ccc(-n2sc3ccccc3c2=O)cc1	-52	101*	102	-1.4
NC(=O)c1c(NC(=O)c2cc(-c3ccc(F)cc3)on2)sc2c1CCCC2	x	x	76*	x
COC(=O)C(C#N)=C(SC)SC	26	83*	93	-1.6
Cc1ccc(C)c(N2CCN(C(=O)Nc3cn(CC(C)C)c(=O)c4ccccc34)CC2)c1	x	x	77*	x
Cc1ccc(S(=O)(=O)c2ccc(C)cc2)cc1	-10	-12	104	-0.75
O=c1oc(C23CC4CC(CC(C4)C2)C3)ns1	-27	x	73*	-0.45
CNC(=O)COc1c(C)c(C)cc(C)c1C	-9	-12	101	-0.45
Cc1cn(C2CC(O)C(CO)O2)c(=O)[nH]c1=O (stereo not given)	-26	-16	106	-0.35
CNc1nnc(Sc2nnc(NC)s2)s1	-16	90*	91	-1
CCOC(=O)c1ccc(NC(=O)c2cnc3c(-c4ccc(F)cc4)c(C)nn3c2C)cc1	x	x	51*	x
CCC(CC)NC(=O)CSc1nnc(-c2ccc(C)cc2)n1N	-39	92	78*	-0.5
C/C(=N\NC(N)=S)c1ccc(Cl)cc1	-54	61*	x	1.2
NC(=S)c1cccc(Oc2ccccc2)c1	-69	30	87*	2
c1c(SSc2cn3c(n2)CCC3)nc2n1CCC2	-45	93*	99	-0.55
CN(C)c1ccc(-c2nc3ccc(Cl)cn3c2Nc2ccc3c(c2)OCCO3)cc1	x	x	109	x
CC(=O)N1CCN(c2ccc(N)cc2)CC1	30*	x	103	1.9
CCc1ccc(NC(=O)Cn2c(=O)n(CC3CCCO3)c(=O)c3cc(OC)c(OC)cc32)cc1 (stereo not given)	x	x	111	x
CSc1ccc(S(=O)(=O)N(C)C)cc1	-10	-13	101	-0.45
O=C(OCc1cc(=O)oc2cc(O)ccc12)c1nc(Cl)ccc1Cl	-12	-32	88*	-0.35
NC(=O)C1CCN(C2CC(=O)N(Cc3ccc4c(c3)OCO4)C2=O)CC1 (stereo not given)	-39	86*	103	0.75
O=C1CC(N2CCCC2)C(=O)N1c1ccccc1 (stereo not given)	-13	63*	103	-1.1
C=CCNC(=S)N1CCC(C(=O)c2ccc(C)cc2)CC1	-16	2	101	-0.15
O=C(O)c1cc(=O)c2ccccc2[nH]1	15	31	99	1.4
S=c1[nH]nc(SCc2ccccc2)s1	-12	87*	98	-0.3
SMILES	MenB inh	MbtI inh	PV pol inh	AID504770
Cc1ccc(S(=O)(=O)Nc2ccc(N=NN3CCCCC3)cc2)cc1	-57	20	100	-6.8*
CCO/C=C1/C(=O)N(C)C(=O)c2ccccc21	10	23	17	-0.55
COc1ccc(CCNc2nc(C)nc3c2nnn3Cc2ccccc2)cc1OC	39*	-3	100	-0.1
CCOC(=O)/C(C#N)=C/c1cn(CCC#N)nc1-c1ccccc1	-24	-3	100	-1.1
Cc1ccc(S(=O)(=O)N=C2C=CC(=O)C=C2)cc1	9	96*	103	-0.5
CNC(=O)c1cc2c(n(-c3ccccc3)c1=O)CCCC2=O	-4	33	101	-0.05
O=C(/C=C/c1ccccc1)Oc1ccccc1	-11	5	104	2.2
Cc1cccc(-c2nnc(C3CCNCC3)o2)c1	-34	78*	102	-0.05
CN1C2CCC1CC(NC1CC3CCC(C1)N3C)C2 (stereo not given)	-14	12	101	0.05
Oc1c(/C=N/n2cnnc2)sc2ccccc12	i	71*	100	-0.15
O=c1[nH][nH]c(=S)n1C1CC1	38*!	71*	99	1.6
Cc1ccc(/C=C/C(=O)Nc2ccccc2)o1	x	x	x	-1.5
O=C1CC(Cc2ccccc2)C(=O)N1Cc1ccco1 (stereo not given)	36*	-10	100	-0.2
NC(=O)CSc1nc2cc(S(=O)(=O)N3CCOCC3)ccc2o1	-14	87	76*	-0.55
COCCN1C(=O)c2ccccc2C1=O	4	10	99	1.6
CCc1ccc(C(=O)NCc2ccc3c(c2)OCO3)cc1	1	-14	103	0.05
O=C(NC1CCCCC1)Sc1ccc(Cl)cc1	-40	76*	95	-0.25
COC(=O)c1c(NC(=S)NCc2ccco2)sc2c1CCC(C)C2 (stereo not given)	-18	-3	101	-0.05
